# Records with an inconclusive call do not appear. Values without a mark were called inactive. The source made the active and inactive calls. Calls come from the whole dose curve. Starred links: 1 amine or outer side, 2 acyl side, 3 side chain; linkers in the order of their positions; H or OH if unused. Positions of bridges follow the written chain, without caps; N, C: chain ends. Non-standard residues stand in square brackets, D forms with d. Residues, ends and D or L forms follow the SMILES beside them. Chains are numbered I, II in the order given. Actinocin(9to1) = Cc1c2oc3c(C)ccc(C(=O)[*:1])c3nc-2c(C(=O)[*:2])c(N)c1=O; NMeV = CN[C@H](C(=O)O)C(C)C; Sar = CNCC(=O)O
# Biological target: Peroxisome proliferator-activated receptor delta (Homo sapiens) (UniProt Q03181)
# Sequence (Q03181 whole entry, looked up): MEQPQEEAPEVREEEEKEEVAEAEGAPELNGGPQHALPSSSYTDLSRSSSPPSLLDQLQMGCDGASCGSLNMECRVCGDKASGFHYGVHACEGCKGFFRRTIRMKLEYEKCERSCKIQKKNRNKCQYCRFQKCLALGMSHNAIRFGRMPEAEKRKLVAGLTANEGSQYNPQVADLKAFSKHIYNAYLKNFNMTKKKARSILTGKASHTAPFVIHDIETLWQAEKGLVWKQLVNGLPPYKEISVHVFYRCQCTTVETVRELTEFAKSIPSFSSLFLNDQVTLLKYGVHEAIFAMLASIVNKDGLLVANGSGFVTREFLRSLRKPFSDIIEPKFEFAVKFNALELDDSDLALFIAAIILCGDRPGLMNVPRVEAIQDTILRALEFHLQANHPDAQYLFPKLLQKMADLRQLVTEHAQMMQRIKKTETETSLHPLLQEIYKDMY
# Assay: qHTS assay to identify small molecule agonists of the peroxisome proliferator-activated receptor delta (PPARd) signaling pathway (AID 743212)
# Conditions: HEK293H PPARd-UAS-bla, beta-lactamase FRET ratio, 17 h; series mostly up to 62.6 µM; activation: at the top concentration
# Description: U.S. Tox21 Program National Center for Advancing Translational Sciences [NCATS] NIH Chemical Genomics Center [NCGC] U.S. Environmental Protection Agency [EPA] National Institutes of Environmental Health Sciences [NIEHS] National Toxicology Program [NTP] U.S. Food and Drug Administration [FDA] Tox21 Assay Overview: The peroxisome proliferator-activated receptors (PPARs) are lipid-activated transcription factors of the nuclear receptor superfamily with three distinct subtypes namely PPAR alpha, PPAR delta (PPARd) and PPAR gamma. All these subtypes heterodimerizes with Retinoid X receptor (RXR) and have different physiological functions. […] To identify the compounds that activate PPAR-delta signaling, GeneBLAzer PPAR delta UAS-bla HEK293H cell line (Invitrogen, Carlsbad, CA, USA) containing a beta-lactamase reporter gene under the control of an Upstream Activator Sequence (UAS) was used to screen the Tox21 compound library.
# Tox21 Assay Protocol Summary: PPARd-bla cells were dispensed at 3000 cells/6uL/well in 1536-well black wall/clear bottom plates using a Multidrop Combi (Thermo Fisher Scientific, Waltham, MA) dispenser. After the assay plates were incubated at 37 C and 5% CO2 for 5 h, 23 nL of compounds dissolved in DMSO, positive controls or DMSO only was transferred to the assay plate by a Pintool station (Kalypsys, San Diego, CA). The assay plates were incubated at 37C for 17 h. After 1 uL of LiveBLAzerTM B/G FRET substrate was added using a Bioraptr Flying Reagent Dispenser (FRD) workstation (Beckman Coulter, Indianapolis, IN, USA), the plates were incubated at room temperature for 2 h, and fluorescence intensity was measured by an Envision plate reader (PerkinElmer, Shelton, CT).
# % is set by controls: 0 for no effect and ±100 for the full control effect.
Compound,Potency,activation
O=S(=O)(O)c1ccc2nc(-c3ccccc3)[nH]c2c1,inactive,
CC(C)(C)NCC(O)COc1ccccc1OCC1CCCO1 (stereo not given),,0.22%
O=C(O)CCc1ccccc1,,-1.76%
Cc1ccc(S(=O)(=O)Oc2ccc(N=Nc3ccc(-c4ccc(N=Nc5c(O)ccc6cc(S(=O)(=O)O)cc(S(=O)(=O)O)c56)c(C)c4)cc3C)cc2)cc1,,11%
O=C(O)Cn1cnnn1,,0.975%
CCN(CC)C(=O)Nc1ccc(OCC(O)CNC(C)(C)C)c(C(C)=O)c1 (stereo not given),,-2.92%
CC(=O)CC(C)=O,,0.743% [at 81.1 µM]
C=C(C)C(=O)O,inactive,
CCCC(=O)c1ccccc1,,-2.07%
CO[Si](OC)(OC)c1ccccc1,,15.9%
CC(=O)N[C@@H](CS)C(=O)O,inactive,
CC(=O)OCCOCCOCCOC(C)=O,inactive,
CC1COc2c(N3CCN(C)CC3)c(F)cc3c(=O)c(C(=O)O)cn1c23 (stereo not given),,-1.43%
CC[C@@H](N)CO,,-1.25% [at 81.1 µM]
BrC1CCC(Br)C(Br)CCC(Br)C(Br)CCC1Br (stereo not given),,0.619%
C=C(C)C1CC=C(C)C(OC(C)=O)C1 (stereo not given),inactive,
CC1=C(C=O)C(C)(C)CC=C1,,-0.582% [at 81.1 µM]
COc1nc(C)nc(Cl)c1NC1=NCCN1,,1.78%
CCCCOCCOC(=O)c1ccccc1C(=O)OCCOCCCC,,-3.95%
O=C(O)CP(=O)(O)O,,0.078%

Compound,Potency,activation
OCCOCCN1CCN(C(c2ccccc2)c2ccc(Cl)cc2)CC1 (stereo not given),inactive,
CCOc1ccccc1C(N)=O,,-0.855%
Cc1ccnc2c1NC(=O)c1cccnc1N2C1CC1,inactive,
CNC1(C)C2CCC(C2)C1(C)C (stereo not given),,1.41%
COC(c1ccccc1)(c1ccccc1)[C@H](Oc1nc(C)cc(C)n1)C(=O)O,,-6.25%
Cc1cc(Cc2cc(C)cc(C(C)(C)C)c2O)c(O)c(C(C)(C)C)c1,,2.84% [at 81.1 µM]
CCCCN(CCO)CCCC,,-4.93% [at 81.1 µM]
CCN1CCCC1CNC(=O)c1cc(S(=O)(=O)CC)c(N)cc1OC (stereo not given),,-0.189%
C/C=C/c1ccc(OCC)c(O)c1,,2.3%
CCn1cc(C(=O)O)c(=O)c2cc(F)c(N3CCNC(C)C3)c(F)c21 (stereo not given),,1.26%
CC(=O)Nc1ccc(C(=O)CCl)cc1,,8.06%
NC(Cc1ccc(Cl)cc1)C(=O)O (stereo not given),,2.85% [at 0.55 µM]
Nc1cc(Cl)c(-c2cc(Cl)c(N)cc2Cl)cc1Cl,,14.3%
c1ccc2n[nH]nc2c1,inactive,
Cc1cc(C(C)(C)C)c(O)c(C(C)(C)C)c1,inactive,
"Cc1c2oc3c(C)ccc(C(=O)N[C@@H]4C(=O)N[C@H](C(C)C)C(=O)N5CCC[C@H]5C(=O)N(C)CC(=O)N(C)[C@@H](C(C)C)C(=O)O[C@@H]4C)c3nc-2c(C(=O)N[C@@H]2C(=O)N[C@H](C(C)C)C(=O)N3CCC[C@H]3C(=O)N(C)CC(=O)N(C)[C@@H](C(C)C)C(=O)O[C@@H]2C)c(N)c1=O (I: T[dV]P[Sar][NMeV] / II: T[dV]P[Sar][NMeV]; ester I:1-I:C, II:1-II:C; linker I:N-II:N via Actinocin(9to1))",inactive,
CCc1ccc(C(c2ccc(CC)cc2)C(Cl)Cl)cc1,inactive,
COc1ccc(Cc2cnc(N)nc2N)cc1OC,,-0.121%
Cc1occc(=O)c1OC(=O)C(C)C,,-2.97%
c1ccc2c(c1)CCCC2C1=NCCN1 (stereo not given),,0.994%
